Reference: PubChem BioAssay AID504832 (National Center for Advancing Translational Sciences (NCATS), 2011)
Hit rate of the full screen: of about 310,000 compounds, about 18,000 (5.8%) were called active. Inconclusive results (about 22%) are left out. The entries come from a sample that favours actives as a whole. A number with no mark means an inactive call. Calls come from the whole dose curve; as a rule, active = well fitted inhibition curve with a large enough effect; inconclusive = small, poorly fitted or top-dose-only effect, or another doubt; inactive = no such curve, though single readings can be large or run the other way.

Experiment: Primary qHTS for delayed death inhibitors of the malarial parasite plastid, 48 hour incubation
Conditions: P. falciparum luciferase growth in erythrocytes; series mostly up to 28.7 µM; activity change, negative = inhibition: at the top concentration
Summary of the method: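 Firefly luciferase activity from engineered P. falciparum reports growth; inhibitors lower the luminescent signal. Cultures contained 2% hematocrit erythrocytes at 0.1% final parasitemia.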
% is set by controls: 0 for no effect and ±100 for the full control effect; potency is the fitted concentration of half-maximal effect.

Row | Compound | activity change, negative = inhibition | Potency
1 | CCN(CC)CCNC(=O)c1ccc(NC(=O)c2cc(-c3ccncc3)nc3ccccc23)cc1 | – | 0.828 µM (active)
2 | COc1ccc(C2=NN(C(=O)CSc3nnnn3C)C(c3ccco3)C2)cc1 (centres undefined) | -10.9% | –
3 | O=C(CN1CCOCC1)Nc1c(Cl)cc(Cl)cc1Cl | 19.4% | –
4 | CC(=O)c1cccc(CN2CCC(CO)(Cc3ccccc3)CC2)c1 | -7.63% | –
5 | Cc1ccc(OCC(=O)NNC(=S)NCc2ccccc2)cc1 | -6.04% | –
6 | COc1ccc(CN2CCNC(=O)C2CC(=O)NCc2cn[nH]c2-c2ccccc2)c(F)c1 (centres undefined) | -21.3% | –
7 | CC(C)Cn1cnc2c1c(=O)n(CC(O)c1ccccc1)c(=O)n2CC(C)C (centres undefined) | – | 4.65 µM (active)
8 | CC(=O)O[C@H]1c2ccccc2-c2ccccc2[C@@H]1OC(C)=O | 23.1% | –
9 | Cc1c(C(=O)NNC(=O)c2ccncc2)oc2ccccc12 | 2.2% | –
10 | COc1cc(CNCc2ccc(OC)c3ccccc23)cc(OC)c1OC | -29.2% | –
11 | COC(=O)c1cc(OC)ccc1-c1ccc(OC)cc1 | -17.5% | –
12 | Cn1c(N2CCOCC2)c(C=O)c2ccccc21 | 37.2% [at 0.00184 µM] | –
13 | CCN1CCN(c2c(Cl)cccc2NC(=O)c2ccc(Br)o2)CC1 | 0% | –
14 | COc1ccccc1N1CCN(S(=O)(=O)c2ccc(Cl)cc2)CC1 | 1.21% [at 0.00184 µM] | –
15 | Cc1ccc(N(Cc2cc(=O)[nH]c3ccccc23)C(=O)CCl)cc1 | – | 9.28 µM (active)
16 | COc1cc(CN2CCCC(C(=O)c3ccc(SC)cc3)C2)cc(Cl)c1O (centres undefined) | – | 11.7 µM (active)
17 | O=C(NC1CCCC1)C(c1ccco1)N(C(=O)c1csnn1)c1ccccc1 (centres undefined) | 27.1% | –
18 | CCN(CC(=O)Nc1ccccc1C(F)(F)F)C(=O)C1CCN(C(=O)Nc2ccccc2)CC1 | – | 11.7 µM (active)
19 | Cc1cc(NC(=O)CCC(=O)N(Cc2ccccc2)C(C(=O)NC2CCCC2)c2ccc(C)o2)no1 (centres undefined) | -18.2% | –
20 | COc1cccc(N2CC(NS(=O)(=O)c3cccs3)CC2=O)c1 (centres undefined) | 3.72% | –
21 | C/C(=N/NC(=O)CN1CCN(S(=O)(=O)c2ccc(Br)cc2)CC1)c1ccncc1 | 0% | –
22 | COc1ccc(S(=O)(=O)NCC(=O)NC2CC2)cc1OC | 6.1% | –
23 | Cc1cc(-c2csc(N)n2)c(C)n1Cc1ccccc1 | – | 11.7 µM (active)
24 | O=C(OCC(=O)N1CCN(C(=O)c2ccco2)CC1)c1cccc(O)c1 | -3.72% | –
25 | Cc1ccc(NC(=O)CCN2C(=O)c3ccccc3C2=O)cc1C | 21.4% | –
26 | CCC(C(=O)NC1CCCC1)N(C(=O)Cn1nnc(-c2ccc(C)o2)n1)c1ccc(OC)c(OC)c1 (centres undefined) | – | 10.4 µM (active)
27 | CCn1nccc1C(=O)Nc1ccc(Cl)c(Cl)c1 | 28.2% | –

Row | Compound | activity change, negative = inhibition | Potency
28 | NC(=O)c1ccccc1NC(=O)c1ccccc1F | 49.4% | –
29 | Cc1cc(/C=C2/SC(=O)N(CC(=O)N3CCCC3)C2=O)c(C)n1C | 5.8% | –
30 | COCCN1CCn2c(nc3cc(NS(C)(=O)=O)ccc32)C1 | 30.5% | –
31 | CCOCCOC(=O)C1=C(C)NC(=O)NC1c1ccc2c(c1)OCO2 (centres undefined) | 10% | –
32 | COc1ccc(CNS(=O)(=O)c2ccc(NC(=O)N3CCCCC3)cc2)cc1 | -5.79% | –
33 | CCN1C(=O)[C@@H]2[C@@H](c3ccc(-c4ccccc4)cc3)N3CCCC[C@@]3(C(=O)OC)[C@@H]2C1=O | – | 9.28 µM (active)
34 | CCC/C(=N\O)c1c[nH]c2ccccc12 | 40% | –
35 | O=C(CSc1nc(=O)n2ccccc2n1)Nc1ccc2c(c1)OCCO2 | 38.7% | –
36 | Cc1ccc(C(=O)NCCN2CCOCC2)cc1C | 0% | –
37 | N#Cc1ccc(Oc2cc(C(F)(F)F)nc(-c3ccccn3)n2)cc1 | 22.8% | –
38 | CCOc1ncccc1C(=O)OCC(=O)c1c[nH]c2ccccc12 | – | 13.1 µM (active)
39 | COc1ccc(NC(=S)NCc2cccs2)c(OC)c1 | -9.21% | –
40 | CCOc1ccccc1N1CCN(C(=O)c2ccc3[nH]c(C)c(C)c3c2)CC1 | -8.07% | –
41 | CCc1nc2cccnc2n1-c1ccc(C(=O)O)cc1 | 19.8% | –
42 | CCOC(=O)C1CCN(Cc2nnc(-c3cccc(Br)c3)o2)CC1 | 35.6% | –
43 | CN1CCN(c2ccc(S(=O)(=O)Nc3ccccc3)cc2[N+](=O)[O-])CC1 | 3.28% | –
44 | O=C(CN(C(=O)c1csnn1)c1cccc(Cl)c1)NC1CCCC1 | 3.32% | –
45 | COc1ccc(NS(=O)(=O)c2ccc(N3CCN(CCO)CC3)c([N+](=O)[O-])c2)cc1 | -3.24% | –
46 | CCOc1ccc(-c2cc(C)[n+](CCN(CC)CC)c(-c3ccc(OCC)cc3)c2)cc1 | – | 0.329 µM (active)
47 | CC1CCc2[nH]c3ccc(C(=O)N(C)CC(=O)Nc4cccc(F)c4)cc3c2C1 (centres undefined) | -27.2% | –
48 | O=C(Nc1ccccc1C(F)(F)F)N1CCCC1c1cccnc1 (centres undefined) | 11% | –
49 | Cn1c(-c2ccco2)nc2cc3ccccc3cc21 | 126% | –
50 | Cc1cc(C)c2c(=O)[nH]c(SCC(=O)Nc3ccc(Br)cc3)nc2n1 | 21.1% | –
51 | COc1ccc(CN2CC(C(=O)NCCc3ccc(Cl)cc3)CC2=O)cc1 (centres undefined) | 12.1% | –
52 | CCCNC(=O)c1onc(CSc2ccc(F)cc2)c1C(=O)NC(C)C | – | 9.28 µM (active)
53 | Cc1noc(C)c1COC(=O)COc1ccc(-c2ccccc2)cc1 | 34.9% | –
54 | CC(CC(=O)N1CCN(S(=O)(=O)c2ccccc2)CC1)n1cncn1 (centres undefined) | 21.2% | –
